From ChEMBL document CHEMBL3988442, “University of Dundee, Small-Polar-MMV Screening Library” (2021)
In all, about 48,000 compounds went through this assay and about 13,000 (27%) showed an effect of 50% or more. This is one part of the list.

tested on: Wolbachia pipientis; experiment: Anti-Wolbachia Cell-Based Screen; assay type: functional; parameters: scale not given: in the data most compounds retested in dose-response had high values; settings: 5 µM

Row | SMILES | Percent Effect [%]
1 | CN(c1ncc(C(=O)Nc2ccccc2)c(N)n1)C1CCCCC1 | -11.44
2 | Cc1csc(N2CCN(C(=O)CCn3cncn3)CC2)n1 | 2.857
3 | COCCCC1CCCN(C(=O)CCc2cc(O)no2)C1 (stereo unspecified) | -11.88
4 | COc1ccccc1CCNC(=O)N1CCCC(c2nncn2C)C1 (stereo unspecified) | 0.4535
5 | Cc1ccsc1C(=O)N1CCCN(Cc2cscn2)CC1 | 92.98
6 | CCOc1ncccc1NC(=O)N1CCc2ccccc2C1 | -0.7073
7 | Cc1cc(C[S+]([O-])CC(=O)NCC(C)C)no1 (stereo unspecified) | -9.622
8 | Cc1nccn1C1CCCN(C(=O)c2ccc3c(c2)nnn3C)C1 (stereo unspecified) | -0.6055
9 | Cn1ccnc1CN1CCN(CC2CC2)[C@@H]2CS(=O)(=O)C[C@@H]21 | 106.1
10 | OCC1(CCOc2ccccc2)CCCN(c2ccc(Cl)cn2)C1 (stereo unspecified) | 19.44
11 | CN1CCC(N(C)CCC(=O)N2CCC(CCc3ccccc3)CC2)C1 (stereo unspecified) | -7.751
12 | Cc1cnn(CC2CCCN2Cc2coc(-c3ccccc3)n2)c1 (stereo unspecified) | 17.84
13 | Cc1nccn1C1CCCN(C(=O)c2cc(O)nc3ccccc23)C1 (stereo unspecified) | -15.61
14 | Cc1cccc(CN2CCN(c3ncnc4[nH]cnc34)CC2CCO)n1 (stereo unspecified) | 8.055
15 | N[C@@H]1CCN(Cc2ccc(-c3nc(-c4cccnc4)cc(=O)[nH]3)cc2)C1 | 4.047
16 | CSC1=Nc2c(cnn2-c2cccc(Cl)c2)C2=NCCCN12 | 101.8
17 | Cc1ccc(N2CCC3(CCN(Cc4csc(C)n4)CC3)CC2)nn1 | -10.89
18 | Cc1cc(NC(=O)NCC(c2ccc(C)o2)N2CCOCC2)n(C)n1 (stereo unspecified) | 126.3
19 | CC(=O)NC[C@H]1COCc2nc3cc(S(C)(=O)=O)ccc3n21 | -22.59
20 | O=C(CN1CCN(c2ccccc2F)CC1)Nc1ccc(Cl)cn1 | 4.247
21 | Cc1nc(CNC(=O)NC2CCCN(c3ncccn3)C2)cs1 (stereo unspecified) | 115.1
22 | O=C(NCCn1nc2ccccn2c1=O)c1cccc2[nH]ncc12 | -8.467
23 | CN(CCc1ccccc1)c1cnn(C)c(=O)c1Br | 67.25
24 | CCCNC(=O)CN1CCN(Cc2csc(C(C)(C)C)n2)CC1 | -11.65
25 | CN1CCc2ncc(CNc3cc(N(C)C)ncn3)n2CC1.O=C(O)C(F)(F)F | -9.651
26 | COCc1nnc(C(=O)N2CCC(N3CCCCC3)CC2)o1 | 90.19

Row | SMILES | Percent Effect [%]
27 | Cc1cnc(CNC(=O)c2cc3c(s2)CCN3S(C)(=O)=O)cn1 | -3.088
28 | CN(CCc1ccccc1)Cc1nc(-c2cnccn2)no1 | -27.95
29 | Cc1nc(CN2CCCN(C(=O)c3c(C)oc(C)c3C)CC2)cs1 | 108.1
30 | CCS(=O)(=O)N1CCn2c(COCC3CCOCC3)cnc2C1C (stereo unspecified) | -1.918
31 | CC(=O)N1N=C(c2cccs2)OC1C(=O)NCc1ccc(C)o1 (stereo unspecified) | 124.5
32 | COCCN(C)C[C@@H]1CN(C(=O)c2ccoc2)C[C@@H]1CO | -5.57
33 | Cc1ncc2c(n1)CCN(Cc1nc(Cc3ccccc3)no1)C2 | 2.52
34 | CCN(CC)C(=O)Cn1ccc2cc(NC(=O)C3CCCO3)ccc21 (stereo unspecified) | -12.1
35 | Cc1cccc(N(CC(=O)N2CCCCC2)Cc2ccno2)c1 | 2.857
36 | COc1ccc(C(=O)N2CCCCC2c2nc(C)cs2)nn1 (stereo unspecified) | -5.655
37 | CC(C)NC(=O)N1CCN(CCn2cccn2)c2ncccc2C1.O=C(O)C(F)(F)F | 105
38 | CCc1noc(CN(C)C(=O)COc2cc(Cl)cc(Cl)c2)n1 | -5.267
39 | COCCN1CCN(CC(O)c2cc(OC)ccc2OC)CC1 (stereo unspecified) | 7.391
40 | CN(C)C(=O)N1CCn2nc(CNC(=O)CCc3ccccn3)cc2C1 | 5.444
41 | Cc1cnn(CC2CCCN2CC(=O)N(C)Cc2ccc(C)o2)c1 (stereo unspecified) | 15.94
42 | CN1CCOC(C(=O)Nc2nc(-c3ccccc3F)n[nH]2)C1 (stereo unspecified) | -6.828
43 | CC1=C(C(=O)N2CCOC(Cc3cccc(C(F)(F)F)c3)C2)OCCO1 (stereo unspecified) | -4.78
44 | O=C(NCCCNc1ccc(C(F)(F)F)cn1)c1ccc(F)cc1F | 139.7
45 | CC(C)(C)CNCC1(O)CCCN(Cc2ccccc2F)C1=O (stereo unspecified) | -15.35
46 | CCn1nc(C)c2ccn(CC(=O)NC3CC3)c(=O)c21 | 112.9
47 | COc1ccc(-n2ccc(C(=O)N3CCC(C(N)=O)C3)n2)cc1 (stereo unspecified) | -0.5166
48 | [O-][S+](CCN1CCc2[nH]nc(C(F)(F)F)c2C1)c1ccccc1 (stereo unspecified) | -3.726
49 | NC(=O)CC1CCN(C(=O)c2csc(-c3ccccc3F)n2)CC1 | -1.67
50 | COc1ccc(C(C)NS(=O)(=O)c2ccc3c(c2)CCC(=O)N3)cc1F (stereo unspecified) | 13.2
51 | CCS(=O)(=O)N1CCc2ccc(NC(=O)Nc3ccccc3C)cc21 | 122.8
52 | Cc1ccc(N2CCC(CCN3CCCC3=O)CC2)nn1 | 86.49

Row | SMILES | Percent Effect [%]
53 | COc1cccc(C(=O)NCC(c2cccn2C)N2CCCC2)c1OC (stereo unspecified) | 106.1
54 | CC(C)N1CCCC2(CCN(C(=O)CCCn3cncn3)C2)C1=O (stereo unspecified) | 0.7052
55 | Cc1ncc(C(=O)NC2CCc3nccn3C2)c(C(C)C)n1 (stereo unspecified) | 126.1
56 | O=C(CCN1CCc2[nH]nc(C(F)(F)F)c2C1)Nc1ccccc1 | -5.362
57 | C[S+]([O-])c1cccc(NC(=O)N(CCC#N)Cc2ccccn2)c1 (stereo unspecified) | -5.424
58 | CC(=O)c1cc2ncc(C(=O)NC3CCCCC3)cc2[nH]1 | 114.6
59 | COc1ncccc1CN1CC[C@@]2(O)CCN(C(=O)C3CCC3)C[C@H]2C1 | 6.817
60 | CN(C)S(=O)(=O)N1CCC2(COCc3cnc(-c4cccnc4)nc32)C1 (stereo unspecified) | 117.1
61 | O=C(CS(=O)(=O)c1cccc[n+]1[O-])NC1CCCc2ccccc21 (stereo unspecified) | 4.468
62 | CC(C)(C)C(=O)NCCC(=O)NS(=O)(=O)c1cccc(C#N)c1 | -5.738
63 | CS(=O)(=O)CCOCCNc1ccc2ccc(F)cc2n1 | 5.905
64 | Cc1ccccc1[C@@H]1CN(Cc2ccc(C(F)(F)F)nc2)C[C@H]1C(=O)O | 28.6
65 | CCc1nnc(C2Cc3ccccc3CN2Cc2nc(C3CC3)no2)o1 (stereo unspecified) | -3.635
66 | O=C(CCc1cnn(-c2ccccc2)c1)N1CCCC(n2cccn2)C1 (stereo unspecified) | -6.718
67 | CC(NCc1ccnc(OC2CCC2)c1)c1cnn(C)c1 (stereo unspecified) | 127.4
68 | NC(=O)c1ccc(=O)n(Cc2cc(Br)ccc2Cl)n1 | 5.907
69 | Cc1nccn1C1CCCN(C(=O)CCCNc2ncccn2)C1 (stereo unspecified) | 106.9
70 | CC1(C)CN=C(N2CCN(CC3CCCO3)CC2)S1 (stereo unspecified) | 67.12
71 | CC(C)(C)n1cc(C(=O)N2CCN(Cc3ccsc3)CC2)cn1 | 2.604
72 | NCc1ccc(N2CCN(c3ncccn3)CC2)c(F)c1 | 3.698
73 | Cc1nc(C(=O)N2CCC(c3nnc(Cn4ccnc4)n3C)CC2)cs1 | 92.58
74 | Cc1nn(C)cc1-c1ccnc(N(C)Cc2ccoc2)n1 | -63.97
75 | Cn1ccc(CN2CCC(CN3CCOCC3)CC2)cc1=O | 93.59
76 | COc1ccc(Cl)cc1C(C(=O)O)N(C)Cc1ccon1 (stereo unspecified) | -2.698
77 | Cc1cnccc1N1CCCN(C(=O)CCc2n[nH]c(C)c2C)CC1 | -9.911
78 | Cc1nccn1C1CCCN(C(=O)C2=NN(C)C(=O)CC2)C1 (stereo unspecified) | -2.156

Row | SMILES | Percent Effect [%]
79 | Cc1oc(C(C)C)cc1C(=O)N1C[C@H]2CC[C@@H]1CN(S(=O)(=O)N(C)C)C2 | 1.683
80 | O=C1CC(c2cccs2)Cc2nc(O)c(C(=O)N3CCCC3)cc21 (stereo unspecified) | -9.305
81 | CCc1ccc(O)c(C(=O)N2CCN(CC(=O)N(CC)CC)CC2)c1 | 11.73
82 | Cc1ccc(N2CCC3(CCN(Cc4csc(C)n4)C3=O)C2)nn1 (stereo unspecified) | 95.91
83 | COCC(=O)N(C)Cc1ccc(F)c(F)c1 | 111.3
84 | Cc1ccc(N2CCC3(CCC(=O)N3)CC2)nn1 | -16.01
85 | Cc1noc(C)c1NS(=O)(=O)c1cc(Cl)c(Cl)c(C(=O)O)c1 | -2.046
86 | Cc1nn(C)cc1C(C)Nc1ncnc2sccc12 (stereo unspecified) | -14.94
87 | CC(C)Nc1cc(N2CCC(n3cc(C4CCCC4)nn3)CC2)ncn1 | 92.63
88 | COc1ccc(SC(C)C(=O)N2CCC(O)CC2)cc1 (stereo unspecified) | 1.982
89 | Cn1ncc(N2CCN(Cc3ccc(S(C)(=O)=O)cc3)CC2)cc1=O | -9.751
90 | CN(C)CCN(Cc1ccc(Cl)cc1)C(=O)c1ccncc1 | -4.798
91 | CC(C)(C)c1cc(CN2CC[C@@H](NC(=O)c3cccnc3)[C@H](O)C2)n[nH]1 | -14.75
92 | Cc1cc(C)n(C2CCCN(C(=O)c3ccc(NC4CC4)nc3)C2)n1 (stereo unspecified) | -9.75
93 | CC(C)(Oc1ccc(C(N)=O)cc1)C(=O)N(CCC#N)CC1CCCO1 (stereo unspecified) | 108.9
94 | CS(=O)(=O)NC(=O)c1nnn(-c2cccc(F)c2)c1C1CC1 | 110.8
95 | CC(C)N1CCOC(CC(=O)N2CC(c3ccncc3)C2)C1 (stereo unspecified) | 103.1
96 | COCc1cc(N(C)Cc2ncnn2C)nc(C(C)(C)C)n1 | -13.36
97 | Cc1n[nH]c(C(=O)N2CCCC(C)CC2)c1Br (stereo unspecified) | 10.78
98 | Cc1ccc(OCC(=O)N2C[C@@H]3CN(C)CCO[C@@H]3C2)cc1.O=C(O)C(F)(F)F | -15
99 | CN(C)C(=O)CCC[S+]([O-])Cc1ccc(Cl)c(Cl)c1 (stereo unspecified) | -0.5151
100 | CS(=O)(=O)NC[C@]12COC[C@H]1CN(C(=O)c1cnccn1)C2 | -1.744
101 | CCCc1cc(NCc2nc(COC)no2)n2nccc2n1 | -5.978
